SMILES strings stand for the structures. Results filed as inconclusive are left out. Unmarked numbers belong to inactive results. Calls of active or inactive are those of the source. The call rests on the fitted dose curve; in most records, active means well fitted inhibition curve with a large enough effect; inconclusive means small, poorly fitted or top-dose-only effect; inactive means flat fitted curve, though single readings scatter.

Luciferin 4-monooxygenase (Photinus pyralis), sequence (P08659 whole entry, looked up): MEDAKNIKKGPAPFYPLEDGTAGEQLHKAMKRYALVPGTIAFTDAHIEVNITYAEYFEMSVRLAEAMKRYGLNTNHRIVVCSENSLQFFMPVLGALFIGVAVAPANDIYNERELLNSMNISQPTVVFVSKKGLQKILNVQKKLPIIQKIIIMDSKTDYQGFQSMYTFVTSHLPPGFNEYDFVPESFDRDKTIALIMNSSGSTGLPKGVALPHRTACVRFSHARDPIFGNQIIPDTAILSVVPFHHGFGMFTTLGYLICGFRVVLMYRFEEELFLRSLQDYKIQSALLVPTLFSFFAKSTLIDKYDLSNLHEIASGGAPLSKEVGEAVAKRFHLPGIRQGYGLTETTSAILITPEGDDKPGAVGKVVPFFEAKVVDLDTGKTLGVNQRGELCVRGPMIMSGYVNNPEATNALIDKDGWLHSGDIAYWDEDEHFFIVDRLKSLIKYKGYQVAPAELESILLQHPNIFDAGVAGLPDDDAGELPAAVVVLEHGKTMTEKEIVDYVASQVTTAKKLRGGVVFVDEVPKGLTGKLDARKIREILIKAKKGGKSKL

For this assay, the target named is Luciferin 4-monooxygenase (Photinus pyralis) (UniProt P08659). Kind of assay: FLuc inhibitory activity for the follow-up compounds in a biochemical assay with 1mM D-luciferin. The following applies: purified FLuc, luminescence; series mostly up to 57.5 µM; activity change, negative = inhibition: at the top concentration. From the text:
NCGC Assay Overview: Firefly (Photinus pyralis) luciferase is one of the most commonly used transcriptional reporters. It is considered one of the more dynamically responsive reporters - that is, responsive to changes in reporter transcription - as it requires no post-translational modifications and is enzymatically active directly after protein synthesis (Wood, 1998). With no endogenous expression in mammalian cells and without the requirement of external excitation, it offers very little background signal, thus generally providing excellent signal to background for most assays. Previous profiling work to determine the prevalence of compounds that affect FLuc enzymatic activity (PubChem AID 411) identified that ~3% of the MLSMR library (then at ~72K) inhibited FLuc. […] Of the compounds identified in this profile that inhibited FLuc, 151 compounds were selected for further analysis, in an effort to better understand their mode of inhibiting FLuc. The assay described here was to determine the activity of the compounds in a FLuc assay that contained a KM concentration of ATP and a high concentration (1mM) of D-luciferin.
NCGC Assay Protocol Summary: Reagents: 50mM Tris acetate, pH 7.5; 10mM Mg acetate; 1mM D-luciferin (Sigma #L9504); 10uM ATP; 0.01% Tween-20; 0.05% BSA; 10nM P. pyralis luciferase (Sigma #L9506) Control compounds used were two known firefly luciferase inhibitors (3-(5-(3-chlorophenyl)-1,2,4-oxadiazol-3-yl)benzoic acid and 5-(2-fluorophenyl)-3-phenyl-1,2,4-oxadiazole), and DMSO. Three microliters containing firefly luciferase substrates in buffer (final concentrations: 50mM Tris acetate, pH 7.5, 10mM Mg acetate, 0.01% Tween-20, 0.05% BSA, 1mM D-luciferin, 10uM ATP) are dispensed into each well of a Greiner white, solid-bottom 1536-well format plate using a flying reagent dispenser (FRD). These assay plates were then treated with 23nL of compound or DMSO using a Kalypsys pin tool, which allows for delivery of a 12-point intraplate titration of each compound to the assay plate (quantitative HTS), with a final compound concentrations ranging from approximately ~60uM to 0.3nM. One microliter of firefly luciferase in […] Tris-acetate buffer was then delivered by FRD to each well for a final enzyme concentration of 10nM. Luciferase activity was then measured using a ViewLux CCD imager (PerkinElmer), with an average exposure time of 2-30 seconds (2X binning, medium/high gain).
`CCOc1c(Cl)cc(C(=O)Nc2ccccc2C(=O)O)cc1Cl`: the Potency was 16.3 µM (active). On the same count and under the same terms, next, `COc1ccc(C(=O)Nc2ccccc2C(=O)Nc2ccccc2C(=O)O)cc1`: 1.63 µM (active). Turning to `O=C(Nc1ccccc1C(=O)O)c1cc(S(=O)(=O)NCc2ccccc2)ccc1Cl`, the “activity change, negative = inhibition” value was -4.2%.

Take `Cc1ccc(C(=O)Nc2ccc(C(=O)O)cc2)cc1S(=O)(=O)Nc1ccccc1`: the “activity change, negative = inhibition” value is 2.27%. For the compound `COc1cc(OC)cc(-c2nc3ccccc3s2)c1`, the Potency was 18.3 µM (active). Consider `CCOc1ccc(C(=O)Nc2cccc(C(=O)O)c2)cc1Cl`, for which the Potency is 6.51 µM (active).

For `COc1ccc2nc(NC(=O)C3CCN(S(=O)(=O)c4cccnc4)CC3)sc2c1`, the “activity change, negative = inhibition” value is -3.84%. Turning to `O=C(Nc1ccccc1-c1nc2ccccc2s1)c1ccc(Br)o1`, the “activity change, negative = inhibition” value was -0.997%. As to `CC(C)c1ccc(C(=O)Nc2ccc(-c3nc4ccccc4s3)c(Cl)c2)cc1`, the “activity change, negative = inhibition” value is -7.4%. Regarding `CCOc1ccc(C(=O)Nc2ccccc2C(=O)O)cc1`, the Potency is 3.66 µM (active). As to `Cc1ccc(S(=O)(=O)N2CCOCC2)cc1C(=O)Nc1ccccc1C(=O)O`, the “activity change, negative = inhibition” value is -7.96%.

Regarding `Cc1ccc2nc(-c3ccc(N)cc3)sc2c1`, the Potency was 0.517 µM (active).

As to `COc1ccc2nc(NC(=O)c3nc(S(=O)(=O)Cc4ccc(C)cc4)ncc3Cl)sc2c1`, the “activity change, negative = inhibition” value was 0.938%. On the same count and under the same terms, next, `O=C(Nc1ccccc1C(=O)O)c1cccc(S(=O)(=O)Nc2ccc(Br)cc2)c1`: -16.9%. Still for that read-out and setting: next, `O=C(Nc1ccccc1C(=O)O)c1ccccc1`: -19.5%. Regarding `NC(=O)Cc1ccc2sc(-c3ccccc3)nc2c1`, the Potency is 13 µM (active). As for `COc1ccc(CC(=O)Nc2ccc(-c3nc4ccccc4s3)c(C)c2)cc1`, the “activity change, negative = inhibition” value is -11.1%.

In the case of `COc1ccc(C(=O)Nc2nc3ccc(OC)cc3s2)cc1`, the Potency is 5.17 µM (active). For `Cc1c(C)c2ccc(OCC(=O)Nc3ccccn3)c(C)c2oc1=O`, the Potency is 0.0919 µM (active). Turning to `CC(C)Oc1ccc(C(=O)Nc2ccc(-c3nc4ccccc4s3)cc2)cc1`, the “activity change, negative = inhibition” value was 4.02%.

As for `Cc1ccc(C(=O)O/N=C(\N)c2ccccn2)cc1`, the Potency was 0.183 µM (active).

For the compound `Nc1ccc(-c2nc3ccc(C(=O)O)cc3s2)cc1`, the Potency is 1.16 µM (active). With `COc1ccc(C(=O)Nc2cccc(C(=O)O)c2)cc1S(=O)(=O)N1CCCC1`, the “activity change, negative = inhibition” value is -20.1%. The same measure, in the same setting: next, `O=C(Nc1c(Cl)cc(Cl)cc1-c1nc2ccccc2s1)c1ccc(Br)o1`: -2.74%. As to `CCCOc1cccc(C(=O)Nc2ccc(-c3nc4ccccc4s3)c(Cl)c2)c1`, the “activity change, negative = inhibition” value was -4.48%. For `Nc1ccccc1-c1nc2ccccc2s1`, the Potency was 18.3 µM (active). With `O=C(O)c1cccc(NC(=O)c2cccc(S(=O)(=O)Nc3cccc(F)c3)c2)c1`, the “activity change, negative = inhibition” value was -4.54%. As for `COc1ccc2nc(NC(=O)c3ccc(NS(=O)(=O)c4cccs4)cc3)sc2c1`, the Potency was 18.3 µM (active). The same measure, in the same setting: as for `c1ccc2sc(-c3ccc4c(c3)OCO4)nc2c1`, the figure is 1.3 µM (active); as for `CCOc1ccc2nc(NC(=O)Cc3cccs3)sc2c1`, 18.3 µM (active).

Regarding `O=C(O)c1ccc(NC(=O)c2cccc(C(=O)Nc3ccc(C(=O)O)cc3)c2)cc1`, the “activity change, negative = inhibition” value was -16.3%. On to `O=C(Nc1ccccc1C(=O)Nc1ccccc1C(=O)O)c1ccccc1`, for which the Potency was 20.6 µM (active). Still for that read-out and setting: next, `CC(=O)Oc1ccc(C(=O)Nc2ccccc2C(=O)Nc2ccc(C(=O)O)cc2)cc1`: 18.3 µM (active); `CN(C)c1cccc(C(=O)Nc2ccc(-c3nc4ccccc4s3)cc2)c1`: 18.3 µM (active); `O=C(Nc1ccc(-c2nc3ccccc3s2)cc1)C1=COCCO1`: 0.366 µM (active).

Consider `COc1ccc(C(=O)Nc2ccccc2-c2nc3ccccc3s2)c(OC)c1`, for which the “activity change, negative = inhibition” value is -4.07%. As to `O=C(Nc1ccccc1C(=O)O)c1ccc(Cl)c(S(=O)(=O)N2CCOCC2)c1`, the Potency was 18.3 µM (active). For `Cc1cccc(NS(=O)(=O)c2cccc(C(=O)Nc3cccc(C(=O)O)c3)c2)c1`, the “activity change, negative = inhibition” value was -10.3%.

Source of the values: PubChem BioAssay AID602365 (National Center for Advancing Translational Sciences (NCATS), 2012).
